The text below walks through data of PubChem BioAssay AID2320 (National Center for Advancing Translational Sciences (NCATS), 2010).

Results filed as inconclusive are left out. Unmarked numbers belong to inactive results. Calls of active or inactive are those of the source. Calls come from the whole dose curve.
Potency is the fitted concentration of half-maximal effect.

The test in a line: A qHTS for Small Molecule Inhibitors of Shiga Toxin (Confirmatory). For activity, positive = inhibition of toxin: 0% is about no effect. Note: nearly all actives have a fitted effect of over 75% in size. The following applies: Cell-based Shiga toxin protection reporter assay; series mostly up to 38.3 µM; activity, positive = inhibition of toxin: at the top concentration.
Regarding `CCN(C1CCCCC1)S(=O)(=O)c1ccc(S(=O)(=O)NCc2ccncc2)cc1`, the “activity, positive = inhibition of toxin” value is 34.1%.
Consider `CC(=O)c1ccccc1Oc1ncnc(N)c1[N+](=O)[O-]`, for which the “activity, positive = inhibition of toxin” value was -5.59%.
As to `Cc1cc(N/C=C\c2nnnn2-c2ccccc2)no1`, the Potency is 22.5 µM (active).
As to `COc1ccc(C/C(O)=C(\C#N)c2nc3ccccc3s2)cc1`, the “activity, positive = inhibition of toxin” value is 6.3%.
As for `COc1ccc(N2CCN(Cc3csc(C)c3-c3ccc(C)cc3)CC2)cc1`, the “activity, positive = inhibition of toxin” value was -28.3%.
For `CC[N+](CC)(CCO)CCCN1C(=O)C2CC=C(Cl)CC2C1=O` (stereo not drawn), the “activity, positive = inhibition of toxin” value was -10.6%.
On the same count and under the same terms, under `CN1CCN(Cc2ccc(N)cc2)CC1` stands 30.4%; under `COc1ccccc1CN(Cc1cccnc1)S(=O)(=O)c1ccc(-n2cnnn2)c(OC)c1`, -24.3%.
Regarding `Cc1nc(N2CCN(C(=O)c3ccco3)CC2)nc2c1C(=O)CCC2`, the Potency was 6.34 µM (active).
Consider `O=C(O)C1CCCCC1C(=O)Nc1ccc(-c2ccccc2)cc1` (stereo not drawn), for which the Potency was 10 µM (active).
The same measure, in the same setting: under `CC1CC(C)CN(C(=O)C(NS(=O)(=O)c2ccc(Br)s2)c2ccccc2)C1` (stereo not drawn) stands 2.25 µM (active); under `O=C(Nc1ccccc1)c1ccccc1O`, 14.2 µM (active).
With `COCCCNC(=O)c1cn(C)c(=O)c2c1c1ccccc1n2C`, the “activity, positive = inhibition of toxin” value was -30.2%.
With `C=CCn1c(=S)[nH]c2cc(-c3ccccc3)sc2c1=O`, the Potency is 0.0113 µM (active).
`COc1ccc(C(=O)CSc2nnc(C(CO)NC(=O)c3ccc(OC)cc3)n2C)cc1` (stereo not drawn): the “activity, positive = inhibition of toxin” value is -22.9%.
Same read-out and setting: under `COc1ccc(NC(=O)c2cccnc2Nc2ccc(OC)cc2)cc1` stands 49.4%.
As for `O=C1ON=C(c2ccccc2)/C1=C/c1ccc(OS(=O)(=O)c2ccccc2)cc1`, the Potency is 7.11 µM (active).
Still for that read-out and setting: under `O=C(Nc1ccc(/C=C/c2nc3ccccc3o2)cc1)c1ccc(F)cc1` stands 3.18 µM (active).
Turning to `COc1ccccc1NC(=O)CSc1nnc(CC(=O)Nc2ccccc2F)n1C`, the “activity, positive = inhibition of toxin” value is -1.04%.
`COc1ccccc1CNc1nc2ccccc2n1CCN1CCCCC1`: the “activity, positive = inhibition of toxin” value is 45.6%.
As for `Cc1ccc(-c2nnc(SCC(=O)NC3CCCC3)n2C)cc1`, the “activity, positive = inhibition of toxin” value is -30.6%.
On the same count and under the same terms, under `CC1CCc2sc(C(=O)NN)cc2C1` (stereo not drawn) stands 3.83%.
Same read-out and setting: under `CCCCc1ccc(NS(=O)(=O)N(C)C)cc1` stands 22.2%.
Turning to `O=C(CSc1nnc(-c2ccccn2)o1)Nc1ccccc1C(F)(F)F`, the Potency was 8.95 µM (active).
Consider `CCCC(=O)Nc1cnc(NC(=O)c2cccc(F)c2)cc1C`, for which the Potency is 0.711 µM (active).
The same measure, in the same setting: under `COc1ccc(CNCC(=O)Nc2sccc2C#N)cc1` stands 20 µM (active); under `Cc1cc(C)c2nc(-c3ccccn3)cc(C(=O)NCc3ccco3)c2c1`, 15.9 µM (active); under `Cc1ccc(NC(=O)C(C)N=C2NS(=O)(=O)c3ccccc32)cc1` (stereo not drawn), 0.0005 µM (active).
With `CCOC(=O)c1[nH]c2ccc(OC)cc2c1NC(=O)C(C)N1CCC2(CC1)OCCO2` (stereo not drawn), the “activity, positive = inhibition of toxin” value is -37.1%.
In the case of `C/C1=C\[C@@H](O)C(C(C)C)C(OC(=O)c2ccc(O)cc2)C/C(C)=C/CC1` (stereo partly drawn), the Potency is 17.9 µM (active).
Same read-out and setting: under `O=C(Nc1ccc2oc(-c3ccccc3)nc2c1)c1ccc2c(c1)OCCO2` stands 14.2 µM (active).
Turning to `COc1ccc(NC(=O)CSc2nccn2-c2cccc(OC)c2)cc1`, the “activity, positive = inhibition of toxin” value is -33.2%.
Still for that read-out and setting: under `O=C(c1cc2c(s1)-c1ccccc1OC2)N1CCN(c2ccccc2)CC1` stands -19.8%.
The same measure, in the same setting: under `COc1ccc(-c2cnc[nH]2)cc1` stands 15.5%.
On to `CCCn1c(C)cc(/C=C(\C#N)C(=O)OCC(=O)Nc2ccc(OC)c(Cl)c2)c1C`, for which the Potency was 8.95 µM (active).
With `Cc1cc(C)n(-c2nc3c(c(=O)[nH]c(=O)n3C)n2Cc2cccc(Br)c2)n1`, the “activity, positive = inhibition of toxin” value was 20%.
With `NC(=O)C1CCN(C(=O)C2c3ccccc3C(=O)N3CCc4ccccc4C23)CC1` (stereo not drawn), the “activity, positive = inhibition of toxin” value was -53.8%.
As for `O=C(Nc1cccc(-c2csc(Nc3ccc(Cl)cc3)n2)c1)c1ccccc1`, the Potency is 6.34 µM (active).
